Tau fibril FP = inhibitors of human tau fibril formation; P10636; K18 P301L tau heparin fibrillization, Alexa594 FP, 6 h; Potency, µM (doses to about 57.7 µM), hits mostly inhibitors; actives 0.39% (n = 280,000); AID 1468; note: nearly all actives have a fitted effect of over 55% in size
Target sequence (P10636 561-689 P618L limits assumed): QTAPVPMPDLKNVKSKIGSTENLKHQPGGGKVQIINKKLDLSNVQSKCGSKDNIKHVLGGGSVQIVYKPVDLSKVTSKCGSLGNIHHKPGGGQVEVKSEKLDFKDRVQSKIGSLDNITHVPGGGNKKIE
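Steps: dispense K18 P301L tau (15 uM plus 0.24 uM Alexa 594 tracer, final) in pH 7 sodium acetate; add compound; add heparin (20 uM final); incubate 6 hr, 37 C; add ThT (30 uM final); after 1 hr ambient, read FP.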
HttQ103 aggreg = mutant huntingtin aggregation inhibition; Potency, µM (series often up to 46.1 µM), usual class: inhibitors; PC12 HttQ103-GFP aggregates, Acumen cytometry, 40 h; actives 1.1% (n = 220,000); note: nearly all actives have a fitted effect of over 60% in size
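Quantitative HTS on tebufenozide-induced (100 nM) PC12 cells stably expressing polyQ103 Huntingtin exon 1–GFP. Reduction of bright GFP aggregates, detected by laser scanning cytometry after lysis, identified actives across the titration.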
Tau ThT inhib = blocks human tau fibril formation measured by thioflavin T. P10636. recombinant tau K18 P301L, heparin-induced fibrillization, ThT fluorescence. Potency, µM (top dose mostly 57.4 µM), actives largely listed as inhibitors. actives 2.1% (n = 270,000). AID 1460; note: nearly all actives have a fitted effect of over 55% in size
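Aggregation was driven by heparin (20 uM final) acting on recombinant tau […] bearing P301L in 100 mM sodium acetate pH 7; fibrils were detected with Thioflavin T.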
HTT cytoprotect = cytoprotection in Huntington HTT-Q103 PC12 cell model | PC12 HTT-Q103 induced, cytoprotection, ATP luminescence, 40 h | Potency, µM (top dose mostly 56.4 µM), usual class: activators | actives 0.14% (n = 230,000); note: nearly all actives have a fitted effect of over 45% in size
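PC12 cells stably carrying ecdysone-inducible Htt exon 1 (Q103)–GFP were induced with 100 nM tebufenozide (final) alongside library compounds in a dose series. Cytoprotection was scored as retained ATP by ATPlite luminescence.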
Tau fluor counter = counter-screen for tau fibril formation inhibitors | tau K18 P301L (four-repeat tau fragment) Alexa594 fluorescence, heparin fibrillization | Potency, µM (titrated, usually from 57.7 µM) | actives 0.93% (n = 280,000) | AID 1463; note: nearly all actives have a fitted effect of over 55% in size
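Human K18 P301L tau (15 uM unlabeled plus 0.24 uM Alexa 594-labeled, final) in 100 mM sodium acetate pH 7 was mixed with compound and 20 uM heparin and incubated 6 hr at 37 C.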
Hits are given with their value; n = inactive; u = inconclusive; x = not tested or not shown; ! = not active in a repeat; [ ] = another dose, or the depositor's remark. This is a sample that favours compounds with a hit; in the whole collection about 3.7% have one here. Calls come from the whole dose curve; as a rule, active = well fitted curve in the direction sought with a large enough effect; inconclusive = small, poorly fitted or top-dose-only effect, or another doubt; inactive = no such curve, though single readings can be large; an effect the other way counts as inactive or inconclusive.

SMILES	Tau fibril FP	HttQ103 aggreg	Tau ThT inhib	HTT cytoprotect	Tau fluor counter
N#Cc1ccccc1Cn1c(=O)n(CCCCC(=O)NCc2ccc3c(c2)OCO3)c(=O)c2ccccc21	n	x	n	x	n
COC(=O)/C=C(\C)N=Nc1c(O)[nH]c2ccccc12	n	n[9.22 µM]	11µM	n[10 µM]	n
COC(=O)c1cc(C(=O)OC)cc(-n2c(C)cc(C(=O)CC#N)c2C)c1	n	n	n	n	n
Cc1[nH]oc(=O)c1N=Nc1ccccc1	u	n	25.1µM	x	n
COc1ccc(-c2[nH]c(-c3ccc4c(c3)OCO4)nc2-c2ccccc2)cc1	n	u	u	n	14.1µM[quencher]
COc1ccc(S(=O)(=O)NCCc2csc3nc(-c4ccc(OC)c(OC)c4)nn23)cc1C	n	x	n	x	n
Cn1cccc1/C=C1\SC(=S)N(NC(=O)c2ccc(F)cc2)C1=O	n	n[9.22 µM]	3.5µM	n[10 µM]	u
Cc1ccc(-c2cc(C(=O)O)c3cc(Br)ccc3n2)o1	u	n	20µM	x	n
OCC(O)C(O)C(O)C(O)C1NCCS1 (stereo not given)	u	n	20µM	n[10 µM]	n
Oc1cccc(/C=N/N(Cc2ccccc2)c2ccccc2)c1	u	n	u	n	13µM[quencher]
CCOC(=O)c1cnc(N(C)C)nc1SC(=N)N	x	x	x	n[10 µM]	x
O=C(Nc1nc(-c2cccs2)c(C(=O)C(F)(F)F)s1)c1ccccc1	n	10µM	u	x	u
NC(=O)c1ccc(N2CCN(c3ccccc3F)CC2)c([N+](=O)[O-])c1	u	n	15.8µM	n	n
N#Cc1nc(/C=C/c2ccc(F)cc2)oc1N1CCCCCC1	n	x	n	x	u
O=C(NCc1cccc(F)c1)C1CCN(c2nc3ccccc3nc2C(F)(F)F)CC1	n	x	n	x	n
NC(=O)/N=C(\N)NC(=O)c1ccccc1	x	x	x	n[10 µM]	x
Cn1cccc1/C=C1\SC(=S)N(NC(=O)c2ccccc2O)C1=O	n	n[9.22 µM]	7.9µM	n[10 µM]	u
Clc1ccc(Nc2nc(C3CC3)cs2)cc1	u	n	u	n	16µM[quencher]
COC(=O)C1=C(C(=O)OC)[C@@H]2Nc3ccccc3[C@@]23C[C@@H](C(=O)OC)N(S(=O)(=O)c2ccc(Br)cc2)C3=N1	n[11.6 µM]	x	n[11.5 µM]	n[10 µM]	n[11.6 µM]
CCC(CC)C(=O)Nc1ccccc1C(=O)OCc1cc(=O)n2nc(C3CCCCC3)sc2n1	n	x	n	x	n
CCCCOc1ccccc1C1CC(=O)Nc2ccc3ccccc3c21 (stereo not given)	n	x	n	x	n
O=C(/C=C/c1ccc(O)cc1)c1ccccc1	n	n[9.22 µM]	n	n[10 µM]	n
CCCCN(C)CC(O)Cn1cc(/C=C/C(=O)c2ccc(OC)c(OC)c2)c2ccccc21 (stereo not given)	n	x	u	x	u
Cc1nc(COC(=O)c2ccc(CO)cc2)cs1	n	n	n	n	n
O=C(OCC(=O)N1CCc2ccccc21)c1cncc(Br)c1	n	u	u	2.2µM	n
SMILES	Tau fibril FP	HttQ103 aggreg	Tau ThT inhib	HTT cytoprotect	Tau fluor counter
COc1ccc(NC(=O)Cn2c(=O)c3cccn3c3ccccc32)cc1	17.8µM	x	n	x	u
CCCCNC(=O)c1ccc2c(c1)NC(=O)C(CS(=O)(=O)Cc1cccc(C)c1)N2 (stereo not given)	u	x	17.8µM	x	u
CCC(O)OC(O)CC (stereo not given)	x	x	x	n	x
O=C(CSCc1cnn(-c2ccccc2)c1-n1cccc1)NCc1ccc(F)cc1	u	x	n	x	n
CCC(C)(C)OC	x	x	x	n	x
CC(C)COCc1ccc(O)c2ncccc12	n	10µM	u	n	n
CC1=C(/C=C/C(C)=C/C=C/C(C)=C/C(=O)Nc2ccc(O)cc2)C(C)(C)CCC1	n	u	16µM	u	11µM[quencher]
c1cc2c(cc1-c1cnc3n1CCC3)OCCO2	n	25.1µM	n	n	n
C=CCn1c(NCCO)nc2c1c(=O)n(C)c(=O)n2C	n	25µM	n	n[10 µM]	n
CCOc1ccc(-c2cc(C(=O)NCCc3ccccc3)c3c(-c4ccc(C)cc4)[nH]nc3n2)cc1	n	x	n	x	n
Cc1ccc(C)c(-c2nc3ccc(N)cc3[nH]2)c1	n	n	u	n	n
CCN(c1ccccc1)S(=O)(=O)c1ccc(F)c(C(=O)Nc2ccc(C)cc2)c1	n	x	n	x	n
O=C(COC(=O)[C@H](Cc1c[nH]c2ccccc12)NC(=O)c1ccc(Cl)cc1)Nc1ccc2c(c1)OCO2	n	n[9.22 µM]	u	n	8.9µM[quencher]
CCOc1ccc(N2C(=O)/C(=C\c3ccc(O)c(OC)c3)S(=O)(=O)C2c2cccc([N+](=O)[O-])c2)cc1 (stereo not given)	n	n	u	n	32µM[quencher]
Cc1cc(NC(c2nnc(-c3ccccc3)o2)c2ccccc2F)ccc1Br (stereo not given)	n	x	n	x	u
COc1ccc(Nc2ncc(C(=O)Nc3cccc(OC)c3)c3ccccc23)cc1	n	x	u	x	14.1µM[quencher]
Cc1ccc(C2Nc3ccccc3-c3nc4ccccc4n32)o1 (stereo not given)	u	n	u	n[10 µM]	32µM[quencher]
CC(C)(C)c1ccc(C(=O)NC(Cc2c[nH]c3ccccc23)C(=O)OCC(=O)c2ccc(Cl)cc2)cc1 (stereo not given)	n	x	n	x	u
O=S(=O)(O)c1ccc(NN(c2c(O)ccc3ccccc23)S(=O)(=O)O)cc1	x	x	x	n[10 µM]	x
C(=N\Nc1nc2ccccc2s1)/c1ccccn1	n	n[9.22 µM]	u	n[10 µM]	n
O=C(O)[C@@H]1[C@H](C(=O)O)[C@H]2C(=O)C=C[C@H]1N2Cc1ccccc1	x	x	x	n[10 µM]	x
CC1CN(S(=O)(=O)c2ccc(C(=O)Nc3nnc(-c4ccc5c(c4)CCCC5)o3)cc2)CC(C)O1 (stereo not given)	n	3.5µM	n	n	n
COc1ccc2c(c1)-c1nc(/N=C/c3ccccc3O)sc1CC2	u	n	32µM	n[10 µM]	u
O=C(NCc1nc(-c2ccc(C(F)(F)F)cc2)no1)Nc1ccc(F)cc1F	n	n[9.22 µM]	x	n[10 µM]	n
Oc1ccc(-c2cn3c(n2)SCC3)cc1O	u	n	10µM	n[10 µM]	14µM[quencher]
SMILES	Tau fibril FP	HttQ103 aggreg	Tau ThT inhib	HTT cytoprotect	Tau fluor counter
CC(=O)N[C@@H]1C(O[C@H]2O[C@H](C(=O)O)C(O)[C@H](O)[C@H]2O)[C@H](O)[C@@H](CO)O[C@H]1O[C@@H]1C(C(=O)O)O[C@@H](O[C@H]2[C@H](O)[C@@H](CO)OC(O)[C@@H]2NC(C)=O)[C@H](O)[C@H]1O (stereo not given in full)	x	n	x	n	x
O=S(=O)(Nc1cccnc1)c1ccc(C2CCCCC2)cc1	n	2.8µM	n	n[10 µM]	n
O=S(Cc1ccc(Br)cc1)Cc1nnc(SCc2c(Cl)cccc2Cl)n1-c1ccccc1 (stereo not given)	n	22µM	n	u	n
O=C1N/C(=N\N=C\c2ccccn2)SC1Cc1cccc(SC(F)F)c1 (stereo not given)	n	5.6µM	n	n[10 µM]	n
CCN(c1ccccc1)S(=O)(=O)c1cc(C(=O)Nc2ccc(F)c(F)c2)ccc1F	14µM	u	n	n[10 µM]	u
Cc1cc(N)n2ncc(-c3cccc(Br)c3)c2n1	n	n[9.22 µM]	u	n	16µM[quencher]

Source: PubChem (National Center for Advancing Translational Sciences (NCATS))
